This is an account of results in PubChem BioAssay (NCI).

Experiment in all cases: NCI-60 one-dose screen, 48 h (100 = growth as untreated, 0 = no growth, -100 = all killed)
Settings in all cases: 10 µM unless noted

The subject of assay [1] is SK-MEL-2 melanoma.
Assay [2] concerns EKVX NSCLC.
The test system of assay [3] is SN12C renal.
Assay [4] deals with UO-31 renal.
The subject of assay [5] is TK-10 renal.
Assay [6] has as its system ACHN renal.
Assay [7] relates to CAKI-1 renal.
Assay [8] relates to A498 renal.
Assay [9] deals with CCRF-CEM leukemia.
For assay [10], the system named is MOLT-4 leukemia.
Assay [11] relates to RPMI-8226 leukemia.
The subject of assay [12] is OVCAR-8 ovarian.
Assay [13] relates to OVCAR-5 ovarian.
Assay [14] has as its system OVCAR-4 ovarian.
For assay [15], the system named is SK-OV-3 ovarian.
The test system of assay [16] is OVCAR-3 ovarian.
Assay [17] deals with HS 578T breast.
The test system of assay [18] is NCI/ADR-RES ovarian.
Assay [19] relates to IGROV1 ovarian.

Compounds without any hit were thinned out: in the full panel of roughly 83,000, 20% have a hit.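 Compound tested at a single concentration for 48 hours in 96-well plates; a percent growth value below 10 was scored as active.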 Unmarked numbers belong to inactive results. Active and inactive are the calls of the source.

With `C[C@H](C(=O)Nc1ccc(S(N)(=O)=O)cc1)S(=O)(=O)c1ccccc1`, the growth in [1] is 102%; in assay [2], 98.3%; in [3], 101%; in assay [4] it was 85.8%; in [5], 95.4%; in [6] it was 98.9%. In addition, the growth in assay [7] was 95.2%; in [8], 106%; in assay [9] it was 105%; in [10], 105%; in assay [11] it was 110%; in assay [12], 99.1%. The growth was 111% in assay [13]; 105% in assay [14]; 106% in [15]; 117% in [16]; 101% in [17]; 99.3% in [18].
In the case of `COc1cc2cc(Oc3ccc(NC(=O)Nc4cccc(C(F)(F)F)c4)cc3)c(C)nc2cc1OCCN1CCOCC1`, the growth in assay [1] is 78.6%; in assay [2], 25.4%; in assay [3] it was 47.7%; in assay [4], 51.8%; in [5], 66.3%; in [6], 21.4%. The growth in assay [7] is 56.2%; in assay [8], 64.2%; in assay [9], 23.9%; in assay [10], 6.76% (active); in [12], 25.1%; in assay [13], 109%. The growth is 20.1% in assay [14]; 92% in assay [15]; 57.7% in [19]; 28.6% in assay [16]; 86% in assay [17]; 45.3% in [18].
Take `COc1ccc(C(=O)COC(=O)[C@H](C[Se][Se]C[C@H](NC(=O)c2ccc(Br)cc2F)C(=O)OCC(=O)c2ccc(OC)cc2)NC(=O)c2ccc(Br)cc2F)cc1`: the growth in [1] is -93.8% (active); in assay [2] it was -69.4% (active); in assay [3], -79.9% (active); in [4] it was -95.4% (active); in assay [5], -79.6% (active); in assay [6], -86.9% (active). The growth is -83.2% (active) in assay [7]; -23.8% (active) in assay [8]; -25.4% (active) in assay [9]; -1.84% (active) in assay [10]; -64.2% (active) in assay [12]; -68.2% (active) in assay [13]. Besides, the growth is -87.9% (active) in [14]; -91.9% (active) in [15]; -86.1% (active) in assay [19]; -86.3% (active) in assay [16]; -6.55% (active) in [17]; -60% (active) in assay [18].
On to `COc1ccc2cc(C(C)C(=O)Nc3ccc(-c4n[nH]c(=S)n4C4CCCCC4)cc3)ccc2c1` (centres undefined), for which the growth in [1] was 77%; in assay [2], 70.5%; in [3] it was 73.4%; in [4], -79.3% (active); in assay [5], 95.9%; in assay [6], 73.4%. Also, the growth is 44.7% in assay [7]; 77.3% in assay [8]; 64.4% in [9]; 55.9% in assay [10]; 54.3% in assay [11]; 75.6% in [12]. Besides, the growth in assay [13] is 101%; in [14] it was 88.1%; in assay [15], 105%; in assay [16], 86.4%; in assay [17], 75.1%; in assay [18], 50.7%.
As for `O=c1c2cc(C(F)(F)F)ccc2sc2c(NCCCNCCO)nc3ccccc3c12`, the growth in [1] is 84.7%; in [2], 67.3%; in [3], 36.1%; in assay [4] it was 23.2%; in [5], -0.0148% (active); in assay [6] it was 2.14% (active). Also, the growth in [7] is -67.2% (active); in assay [8], 21.8%; in assay [9] it was -12.5% (active); in assay [10] it was -50.1% (active); in assay [12], -3.45% (active); in [13] it was 64.8%. Also, the growth in [14] is -41.6% (active); in [15] it was 74.9%; in assay [19] it was 15%; in [16], -73.8% (active); in [17], -9.58% (active); in [18] it was 1.68% (active).
In the case of `CCOC(=O)c1cn2ncnc(Oc3ccc(NC(=O)NCCN4CCN(C)CC4)c(Cl)c3)c2c1C`, the growth in assay [1] is 91.9%; in assay [2] it was 66.3%; in [3] it was 65%; in [4], 61.7%; in [5] it was 97.5%; in [6], 80%. For the same molecule, the growth is 76.3% in [7]; 77.9% in assay [8]; 44.3% in assay [9]; 57.2% in assay [10]; 64.7% in assay [12]; 97.1% in assay [13]. Moreover, the growth was 72.3% in assay [14]; 95.2% in assay [15]; 73.3% in assay [19]; 76.2% in [16]; 74.3% in [17]; 90.8% in assay [18].
In the case of `C/C(=C\C(=O)c1ccc(Cl)cc1)c1ccc(Cl)cc1`, the growth in assay [1] is 98%; in [2] it was 79%; in assay [3] it was 103%; in assay [4], 59.3%; in assay [5], 74.7%; in assay [6] it was 98.3%. Besides, the growth in assay [7] is 87.8%; in assay [8], 104%; in assay [9], 88.4%; in [10] it was 92.6%; in [11] it was 75%; in assay [12], 95.5%. Moreover, the growth in assay [13] was 62.3%; in assay [14] it was 67.3%; in assay [15], 94.3%; in [19], 76.3%; in assay [17], 96.6%; in [18], 103%.
Turning to `NS(=O)(=O)c1ccc(-n2nc(C(=O)N/N=C\c3ccc(F)cc3)cc2-c2ccc(Br)cc2)cc1`, the growth in [1] was 80%; in assay [2], 72.7%; in assay [3], 92.7%; in assay [4], 75%; in assay [5], 121%; in assay [6] it was 88.2%. Moreover, the growth in assay [7] is 41.8%; in [8], 31.9%; in [9] it was 74.8%; in assay [10], 80.4%; in assay [11], 94.9%; in [12] it was 94.5%. For the same molecule, the growth in [13] was 94.9%; in [14], 87.2%; in [15], 88.6%; in assay [16], 82.3%; in assay [17], 72.1%; in assay [18], 67.8%.
